Compound activity (PubChem BioAssay)
Most compounds without a hit are left out; they make up all but 0.83% or so of the library.
NCOA3 inh – inhibits human SRC3 coactivator | HEK293 GAL4-SRC3 luciferase reporter, luminescence | actives 0.17% (n = 360,000) | inhibition, % at 3.6 µM;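 active means inhibition above a per-campaign cutoff, the mean of all compounds plus 3 SD, cut at about 60% in these data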;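 further: 0% = DMSO-treated cells and 100% = gossypol-treated cells at 36 µM; higher means less SRC3-driven luciferase light from the GAL4 reporter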
Target sequence (Q9Y6Q9 whole entry, looked up, the tested form may be a part): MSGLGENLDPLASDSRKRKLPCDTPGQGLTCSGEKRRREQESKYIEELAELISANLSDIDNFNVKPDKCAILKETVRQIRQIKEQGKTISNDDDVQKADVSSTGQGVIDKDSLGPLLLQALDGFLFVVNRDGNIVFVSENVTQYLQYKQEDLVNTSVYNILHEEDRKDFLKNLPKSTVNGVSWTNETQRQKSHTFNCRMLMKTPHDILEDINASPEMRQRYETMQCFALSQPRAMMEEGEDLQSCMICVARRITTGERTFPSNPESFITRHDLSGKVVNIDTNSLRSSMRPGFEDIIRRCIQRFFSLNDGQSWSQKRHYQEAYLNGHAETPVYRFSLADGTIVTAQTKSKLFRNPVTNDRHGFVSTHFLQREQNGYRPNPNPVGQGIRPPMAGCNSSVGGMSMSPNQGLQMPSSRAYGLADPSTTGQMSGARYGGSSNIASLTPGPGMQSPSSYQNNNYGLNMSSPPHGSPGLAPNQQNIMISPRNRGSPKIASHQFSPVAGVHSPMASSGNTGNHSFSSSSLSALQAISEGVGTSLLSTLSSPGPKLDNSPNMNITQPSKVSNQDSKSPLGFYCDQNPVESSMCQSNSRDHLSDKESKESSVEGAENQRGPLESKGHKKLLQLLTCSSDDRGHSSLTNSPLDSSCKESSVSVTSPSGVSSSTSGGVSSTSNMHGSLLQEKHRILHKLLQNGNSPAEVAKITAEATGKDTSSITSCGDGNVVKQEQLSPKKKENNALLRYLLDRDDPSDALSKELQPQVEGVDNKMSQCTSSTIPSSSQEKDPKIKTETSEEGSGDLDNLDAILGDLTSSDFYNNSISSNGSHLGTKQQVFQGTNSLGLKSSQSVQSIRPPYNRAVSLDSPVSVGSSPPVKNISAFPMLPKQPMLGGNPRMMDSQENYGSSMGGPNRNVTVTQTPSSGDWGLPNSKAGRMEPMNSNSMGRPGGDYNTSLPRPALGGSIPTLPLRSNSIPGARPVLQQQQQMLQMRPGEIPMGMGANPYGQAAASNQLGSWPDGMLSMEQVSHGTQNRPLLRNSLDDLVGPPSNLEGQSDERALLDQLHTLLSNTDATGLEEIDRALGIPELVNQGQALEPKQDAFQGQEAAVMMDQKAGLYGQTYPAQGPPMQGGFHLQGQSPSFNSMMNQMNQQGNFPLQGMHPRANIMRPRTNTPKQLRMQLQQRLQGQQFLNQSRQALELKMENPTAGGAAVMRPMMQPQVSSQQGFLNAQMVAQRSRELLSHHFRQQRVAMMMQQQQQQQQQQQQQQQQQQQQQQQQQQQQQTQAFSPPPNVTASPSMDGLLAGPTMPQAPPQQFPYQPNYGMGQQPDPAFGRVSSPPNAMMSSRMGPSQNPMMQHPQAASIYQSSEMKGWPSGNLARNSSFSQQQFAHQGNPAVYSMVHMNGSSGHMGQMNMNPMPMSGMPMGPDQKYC
NCOA2 inhibitor – human SRC2 (NCOA2) inhibition | actives 0.17% (n = 370,000) | Q15596 | HEK293 GAL4-SRC2 luciferase reporter, luminescence | inhibition, % at 9 µM;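 active means inhibition above the mean inhibition of all tested compounds plus 3 SD, set per campaign, cut at about 52% in these data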;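 further: 0% = DMSO treated cells and 100% = cells given Gossypol at 36 µM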
LRH-1 inv ag – NR5A2 inverse agonism in reporter assay; O00482; HEK293T StAR-luciferase reporter, LRH-1 transfected, 24 h; inhibition, % at 3.6 µM; actives 0.13% (n = 360,000); AID 602396;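 active means inhibition above the mean inhibition of all tested compounds plus 3 SD, cut at about 73% in these data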;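 further: 0% = DMSO wells and 100% = reporter-only cells lacking LRH-1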
NCOA1 inh – inhibitors of human steroid receptor coactivator 1 (SRC1); Q15788; HEK293 GAL4-SRC1 luciferase reporter, luminescence; inhibition, % at 3.6 µM; actives 0.12% (n = 360,000);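 active means inhibition above the campaign mean plus 3 SD, with each screening campaign given its own cutoff, cut at about 60% in these data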;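 further: 0% = DMSO treated cells and 100% = gossypol at 36 µM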
Gli-Sufu antag – antagonists of Gli-Sufu signaling; Sufu-KO-LIGHT fibroblasts, Gli luciferase reporter luminescence; inhibition, % at 5 µM; actives 0.74% (n = 340,000); AID 588413;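 active means inhibition above about 55%, limit read from the data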;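 further: 0% = DMSO-treated cells and 100% = wells with medium but no cells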
Gli antag conf – confirmation of Gli-SUFU pathway antagonists | shares compounds with Gli-Sufu antag | Sufu-KO-LIGHT cells, Gli luciferase reporter, luminescence | inhibition, % at 5 µM | actives 40% (n = 2,500);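 active means mean inhibition at 5 µM reaching about 45%, limit read from the data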;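 further: plate controls were DMSO-treated cells for no effect and wells lacking cells for full effect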
Gli cytotox – cytotoxic in Gli-SUFU antagonist counter-screen. shares compounds with Gli-Sufu antag. Sufu-KO-LIGHT cells cytotoxicity, ATP luminescence. cytotoxicity, % at 5 µM. actives 32% (n = 2,500). AID 651994;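 active means mean cytotoxicity at 5 µM above about 25%, limit read from the data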;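 further: cells exposed to compound overnight for roughly 16 to 18 hours; plate controls were DMSO wells with cells for no effect and medium without cells for full effect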
Wnt3a cs – inhibits Wnt3a reporter, counter-screen for Gli-SUFU antagonists. shares compounds with Gli-Sufu antag. Wnt-LIGHT cells, Wnt3a-driven luciferase reporter, luminescence. inhibition, % at 6.25 µM. actives 20% (n = 2,500);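 active means mean inhibition above about 25%, limit read from the data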
* hit, by the source's call.

`COC(=O)[C@H](CC(C)C)N(Cc1cn(Cc2ccc(C)cc2)nn1)S(=O)(=O)c1ccccc1Br` gave NCOA2 inhibitor 4.
Screening COc1ccc(S[C@]2(C(=O)N3CCN(c4ncccn4)CC3)CC(=O)N(c3ccccc3)[C@@H]2c2ccc(OC)cc2)cc1 returned NCOA2 inhibitor 3.
`COc1cc(OC)c(OC)cc1CNC(=O)c1cccc(S(=O)(=O)N2CCc3ccccc3C2)c1` gave NCOA3 inh 17, NCOA2 inhibitor 23, LRH-1 inv ag 13, NCOA1 inh 21, Gli-Sufu antag 66*, Gli antag conf 64*, Gli cytotox 36* and Wnt3a cs 25*.
For COc1ccc(CN2C/C(=C/c3ccc(C)cc3)N3C(=O)C[C@@H](c4ccccc4)N=C23)c(OC)c1 the results were NCOA2 inhibitor -12.
Screening O=C(NCc1ccc(F)cc1)C(c1ccccc1)c1ccccc1 returned NCOA3 inh 7, NCOA2 inhibitor 7, LRH-1 inv ag 3, NCOA1 inh -45 and Gli-Sufu antag -3.
Screening CCOc1ccc(N(C)C(=O)CCc2nnc3ccc(N4CCCCC4)nn23)cc1 returned NCOA3 inh 5, NCOA2 inhibitor -5, LRH-1 inv ag -2, NCOA1 inh -5, Gli-Sufu antag 59*, Gli antag conf 25, Gli cytotox 9 and Wnt3a cs -14.
`O=C([C@@H]1C[C@H]1c1ccccc1)N1CC[C@H]2[C@H](CCCN2Cc2ccccc2)C1` gave NCOA2 inhibitor -1.
For CCN1CCN(C(=O)/C=C/c2ccc(OC)cc2)CC1 the results were NCOA3 inh -4, NCOA2 inhibitor 7, LRH-1 inv ag 2, NCOA1 inh -38, Gli-Sufu antag 60*, Gli antag conf 28, Gli cytotox 27* and Wnt3a cs -4.
For Cc1cc(C)nc(SCc2ccc(C(=O)N/N=C/c3ccc(C(=O)O)cc3)cc2)n1 the results were NCOA3 inh 17, NCOA2 inhibitor 12, LRH-1 inv ag 8, NCOA1 inh 12 and Gli-Sufu antag -11.
Screening COc1ccc(OC)c(S(=O)(=O)N2CCCCC2C(=O)N2CCN(c3ccc(F)cc3)CC2)c1 (stereo not drawn) returned NCOA2 inhibitor 12.
O=C(c1ccc([N+](=O)[O-])cc1)N(Cc1ccc(Cl)cc1)N1C(=O)CCCC1=O was read as NCOA3 inh -9, NCOA2 inhibitor -10, LRH-1 inv ag -6, NCOA1 inh 10, Gli-Sufu antag 78*, Gli antag conf 90*, Gli cytotox 71* and Wnt3a cs 10.
`Cn1cc(S(=O)(=O)N2CCc3ccccc32)cc1C(=O)NC(C)(C)C` gave NCOA3 inh 20, NCOA2 inhibitor 20, LRH-1 inv ag 31, NCOA1 inh 17, Gli-Sufu antag 61*, Gli antag conf 58*, Gli cytotox 35* and Wnt3a cs 13.
Cc1ccc(C(=O)CN2C(=O)c3ccccc3S2(=O)=O)cc1 was read as NCOA3 inh 63*, NCOA2 inhibitor 68*, LRH-1 inv ag 13, NCOA1 inh 48, Gli-Sufu antag 78*, Gli antag conf 87*, Gli cytotox 26* and Wnt3a cs 95*.
For Cc1ccc(-c2c[n+](Cc3ccc(Cl)cc3)c3n2CCC3)cc1 the results were NCOA3 inh 28, NCOA2 inhibitor -12, LRH-1 inv ag 22, NCOA1 inh 10, Gli-Sufu antag 79*, Gli antag conf 81*, Gli cytotox 33* and Wnt3a cs 19.
Cc1ccc2c(c1)S/C(=C\c1cccc[n+]1C)N2CCO was read as NCOA3 inh 9, NCOA2 inhibitor 3, LRH-1 inv ag 18, NCOA1 inh 6 and Gli-Sufu antag 16.
For O=C(CN1C(=O)c2ccccc2S1(=O)=O)c1ccccc1 the results were NCOA3 inh 12, NCOA2 inhibitor 9, LRH-1 inv ag -28, NCOA1 inh -24, Gli-Sufu antag 73*, Gli antag conf 80*, Gli cytotox 11 and Wnt3a cs 93*.
C#Cc1cccc(OC[C@@H](O)CN2CCC(C(O)(c3ccccc3)c3ccccc3)CC2)c1 was read as NCOA2 inhibitor 11.
`CCOC(=O)C1(CCOc2ccccc2)CCN(Cc2cccc(-n3cccn3)c2)CC1` gave NCOA3 inh 12, NCOA2 inhibitor 23, LRH-1 inv ag 7, NCOA1 inh -14, Gli-Sufu antag 52, Gli antag conf 35, Gli cytotox 8 and Wnt3a cs -62.
`Cc1nc2ncnn2c(N2CCN(S(=O)(=O)c3ccc(Br)cc3)CC2)c1C` gave NCOA3 inh 20, NCOA2 inhibitor 1, LRH-1 inv ag 1, NCOA1 inh 14, Gli-Sufu antag 57*, Gli antag conf 33, Gli cytotox 1 and Wnt3a cs 1.
`O=C(Cc1ccc(Cl)c(Cl)c1)Nc1ccc(S(=O)(=O)Nc2ccon2)cc1` gave NCOA2 inhibitor -5.
For Cc1ccc(C)c(S(=O)(=O)N2CCN(C(=O)C3CCN(c4ncnc5sc(C)c(C)c45)CC3)CC2)c1 the results were NCOA3 inh 21, NCOA2 inhibitor 41, LRH-1 inv ag 20, NCOA1 inh 20, Gli-Sufu antag 73*, Gli antag conf 34, Gli cytotox 25 and Wnt3a cs -11.
`Cc1nc2sccn2c1-c1csc(NCc2ccccc2)n1` gave NCOA3 inh 17, NCOA2 inhibitor 22, LRH-1 inv ag 18, NCOA1 inh 17, Gli-Sufu antag 56*, Gli antag conf 50*, Gli cytotox 22 and Wnt3a cs 16.
Screening Cc1ccccc1Oc1ccc(NC(=O)C2CC=CCC2C(=O)O)cc1 (stereo not drawn) returned NCOA3 inh 9, NCOA2 inhibitor -8, LRH-1 inv ag 16, NCOA1 inh -10 and Gli-Sufu antag -5.
Screening C/C(=N\Nc1ncc(Cl)cc1Cl)c1ccccn1 returned NCOA3 inh 24, LRH-1 inv ag -75, NCOA1 inh 6 and Gli-Sufu antag 76*.
For COc1cccc(N2CCN(C(=O)C3CCN(S(=O)(=O)c4ccc5c(c4)oc(=O)n5C)CC3)CC2)c1 the results were NCOA3 inh -3, NCOA2 inhibitor -15, LRH-1 inv ag -12, NCOA1 inh -3, Gli-Sufu antag 61*, Gli antag conf 30, Gli cytotox -2 and Wnt3a cs -8.
For O=C(COc1ccc(Br)cc1)NCCCNC(=O)c1cccnc1 the results were NCOA3 inh 12, NCOA2 inhibitor 32, LRH-1 inv ag 13, NCOA1 inh -10, Gli-Sufu antag 59*, Gli antag conf 26, Gli cytotox -1 and Wnt3a cs -10.
